Bioassay records deposited in PubChem BioAssay by The Scripps Research Institute Molecular Screening Center.
FBW7 activator: activators of human E3 ligase FBW7; hit rate 0.13% among 650,000; AlphaScreen FBW7–phospho-cyclin E peptide binding, activator screen; normalized activity (activation), % at 26.1 µM; Q969H0; in the data active means normalized activity above about 1.9%;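 further: purified mutant Fbw7 with reduced substrate affinity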
MITF inh: human MITF inhibition, primary screen. O75030. AlphaScreen MITF homodimerization, bead proximity signal. inhibition, % at 2.6 µM. hit rate 0.91% among 650,000; in the data active means inhibition above about 50%;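 further: 0% = vehicle wells with protein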
GPR151 ag: activators of human GPR151; hit rate 1% among 650,000; PathHunter beta-arrestin GPR151 cells, luminescence; activation, % at 11.2 µM; AID 1508602; in the data active means activation above about 4.9%;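 further: 0% = median of compound wells and 100% = cells with positive control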
Target sequence (Q8TDV0 whole entry, looked up): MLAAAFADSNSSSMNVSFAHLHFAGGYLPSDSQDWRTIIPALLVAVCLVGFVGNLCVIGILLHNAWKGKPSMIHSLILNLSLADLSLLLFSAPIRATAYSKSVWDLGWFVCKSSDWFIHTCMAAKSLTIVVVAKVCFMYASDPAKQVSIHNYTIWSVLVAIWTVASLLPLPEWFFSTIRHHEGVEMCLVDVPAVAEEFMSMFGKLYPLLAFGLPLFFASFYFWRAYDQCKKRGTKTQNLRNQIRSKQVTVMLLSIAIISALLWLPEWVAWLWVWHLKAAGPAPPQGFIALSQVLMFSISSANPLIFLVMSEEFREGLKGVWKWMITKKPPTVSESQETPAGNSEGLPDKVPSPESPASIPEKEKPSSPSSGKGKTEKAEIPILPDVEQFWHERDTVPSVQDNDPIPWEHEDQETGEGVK
TEAD-YAP block: TEAD-YAP interaction inhibition; HEK-TIYL cells, TEAD-Gal4/YAP UAS-luciferase luminescence; inhibition, % at 9.12 µM; hit rate 1.4% among 640,000; in the data active means inhibition above about 32%;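 further: 0% = median of test compound wells and 100% = reference inhibitor wells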
Starred values were filed as active, the others as inactive; ! = not confirmed by another sample. Only some compounds are listed: those with a hit (about 3.5% of all), similar ones and a draw of the others.

SMILES | FBW7 activator | MITF inh | GPR151 ag | TEAD-YAP block
Oc1ccc(-c2cnc3ccc(NCc4cccs4)nn23)cc1 | -0.1 | -11.9 | 2.8 | 61.8*
CCOC(=O)c1ccc(NC(=O)c2ccc(CS(=O)c3ccc(Cl)cc3)o2)cc1 (stereo not drawn) | -0.1 | -0.7 | -0.5 | 32.1*
CCOC(=O)N1CCc2c(sc(NCc3cccc(OC)c3OC)c2C(=O)Nc2ccc(OC)cc2OC)C1 | -0.5 | 30.6 | -0.4 | 36.9*
O=S(=O)(NCC1CCCO1)c1ccc(Cc2ccc(S(=O)(=O)NCC3CCCO3)cc2)cc1 (stereo not drawn) | -0.1 | 3.4 | -1.2 | 42.7*
N#CCCN(CCC(N)=O)CCN1CCOCC1 | -0.2 | 23.3 | 4.1 | 7.0
Nc1c(-c2ccccc2)cnc2c(-c3ccccc3)cnn12 | 0.1 | -3.6 | 0.4 | 40.9*
Cc1cc(C)c(C(=O)/C=C/c2ccncc2)c(=O)[nH]1 | 0.1 | -12.9 | -0.2 | 31.7
CCSc1nc(O)cc(=O)n1-c1ccccc1OC | 0.3 | 11.2 | -0.6 | 10.5
CCOC(=O)CSC1=C(C#N)C(c2ccco2)C(C(=O)Nc2ccccc2F)=C(C)N1 (stereo not drawn) | 0.2 | 11.5 | 0.8 | 45.1*
C[C@@H](N)c1ccc(C(=O)Nc2ccncc2)cc1 | 0.0 | -3.1 | 0.4 | 50.0*
CC1CN2C(=O)Cc3c(S(=O)(=O)Nc4ccc(F)cc4)ccc(c32)S1 (stereo not drawn) | 0.0 | 10.1 | 0.0 | 23.4
CC1=C(C(=O)Nc2nc3ccccc3s2)C(c2ccc(Br)cc2)C2=C(CC(C)(C)CC2=O)N1 (stereo not drawn) | 0.1 | -13.4 | 0.2 | 1.9
O=C(Cc1ccccc1)Nc1ccc(N2CCOCC2)cc1N1CCOCC1 | 0.1 | 8.2 | 1.2 | 4.3
CC(=O)Nc1nc(-c2ccc(Cl)cc2Cl)cs1 | 0.1 | -4.0 | 1.4 | 50.0*
Cc1ccc(CN2CCN3C(=O)[C@H](Cc4cnc[nH]4)NC(=O)[C@H]3C2)cc1 | -0.2 | 1.7 | -0.3 | -2.6
O=C(OCC(=O)N1CCN(C(=O)c2ccco2)CC1)c1cc(=O)[nH]c(=O)[nH]1 | -0.2 | -5.8 | -0.2 | 0.5
COc1cc(NC(=O)c2cccc(-n3cc(NS(=O)(=O)Cc4ccccc4)cn3)c2)cc(OC)c1OC | -0.1 | 8.7 | -1.0 | 39.4*
Cc1cc(C(=O)N/N=C\c2ccc(Cl)cc2Cl)c(C)o1 | 0.4 | 12.2 | -1.8 | -3.6
Cn1cnc(-c2ccccc2Nc2nc(Nc3ccc(N4CCOCC4)cc3)ncc2Cl)n1 | -0.7 | 27.4 | 0.8 | 33.4*
Cc1ccccc1NC(=O)C(=O)NCC(c1ccc2c(c1)OCO2)N1CCOCC1 (stereo not drawn) | -0.2 | 13.5 | -1.8 | -6.0
O=C1CSC(c2ccc([N+](=O)[O-])cc2)N1c1ccc(Oc2ccccc2)cc1 (stereo not drawn) | -0.3 | 15.1 | 1.0 | -0.9
Cc1ccc(C(=O)N/N=C/c2c(O)ccc3ccccc23)cn1 | -0.1 | 55.2* | -0.7 | 80.2*
CC1CC(O)N(C(=O)c2ccccc2)N1Cc1ccccc1 (stereo not drawn) | 0.0 | 12.0 | 0.1 | -20.3
CCOC(=O)C1=CN(c2ccc(OCC)cc2)C=C(C(=O)OCC)C1c1cccc(C(F)(F)F)c1 | 0.0 | 5.9 | -0.3 | 2.2
CNC(=O)c1ccccc1Nc1cc(Nc2ccc3c(c2)OCO3)ncc1C(F)(F)F | -0.1 | -6.5 | 0.0 | 40.6*
SMILES | FBW7 activator | MITF inh | GPR151 ag | TEAD-YAP block
COc1ccc(/C=C2\Sc3ccc(C(=O)O)cc3N(C)C2=O)cc1 | 0.2 | 8.6 | -0.2 | 14.2
O=C(c1cccn2c(=O)c3c4c(sc3nc12)CCCC4)N1CCN(c2ccccc2)CC1 | 0.3 | 0.7 | -0.4 | 3.3
Cc1occc1C(=O)N/N=C/c1cc(Br)ccc1O | -0.1 | 17.7 | -4.5 | 47.2*
COc1ccc(-c2ccc(NS(=O)(=O)c3cc(C)cc(C)c3)cc2)nn1 | 1.9* | 17.3 | 0.2 | -6.6
OC1CCC(Nc2nccc(NCc3cccc(C(F)(F)F)c3)n2)CC1 (stereo not drawn) | -0.1 | 3.5 | 1.1 | 47.9*
Cc1ccc(C(=O)Nc2cc3ccccc3oc2=O)cc1C | -0.2 | -3.3 | -2.1 | 61.7*
CC(=O)c1cccc(-c2cnc3ccc(NCc4ccc(F)cc4)nn23)c1 | -0.2 | -15.8 | 0.9 | -1.3
O=C(Nc1ccc2sccc2c1)c1ccc2c(c1)OCO2 | -0.1 | -8.2 | -6.6 | 71.5*
C(=N\Nc1nncc2ccccc12)/c1ccc2c(c1)OCCO2 | -0.2 | 1.5 | -7.6 | 97.6*
COc1ccc(OC)c(NC(=O)CN2C(=O)NC(C)(c3ccc(OC(F)F)cc3)C2=O)c1 (stereo not drawn) | 1.1 | 11.9 | -1.2 | 2.4
Cc1[nH]nc2nc3c(c(-c4cc(C)n(C5CCCC5)c4C)c12)C(=O)CCC3 | -0.1 | 0.2 | 4.1 | 1.1
O=C(CN1CCCC(c2ncncc2-c2ccncc2)C1)N1CCc2ccccc21 (stereo not drawn) | 0.0 | 17.9 | 0.1 | -1.9
CS(=O)(=O)N(CC(=O)N/N=C/c1ccccc1C(F)(F)F)c1ccccc1 | -0.1 | -4.0 | 0.1 | -5.6
O=C(Nc1ccc2c(c1)OCO2)N1CCN(C2CCCCC2)CC1 | 0.0 | -0.7 | -0.6 | -15.8
Cc1cc(Nc2ccccc2)nc(Nc2ccc(N3CCOCC3)cc2)n1 | -0.1 | 12.6 | 3.5 | 35.1*
Cc1ccn2c(-c3csc(Nc4ccc(N(C)C)cc4)n3)c(C)nc2c1 | -0.7 | 12.4 | 0.9 | 54.0*
O=C(COc1ccccc1-c1ccccc1)NN=C1CCCC1 | -0.1 | 5.4 | 1.6 | 60.9*
COc1ccccc1C(=O)Nc1ccc2oc(-c3ccc(C)cc3)nc2c1 | -0.1 | -3.0 | 1.3 | -5.8
O=c1cc(/C=C/c2ccco2)[nH]c2ccccc12 | 0.2 | 23.4 | -1.3 | -27.8
CCOC(=O)CSC1=C(C#N)C(c2ccco2)CC(=O)N1 (stereo not drawn) | -0.1 | 0.9 | -0.1 | 55.4*
O=C(Nc1ccc2oc(-c3ccccc3F)nc2c1)c1cc([N+](=O)[O-])ccc1Cl | 0.2 | 13.8 | -0.1 | 32.2*
Cc1ccc(NC(=O)/C(C#N)=C\c2ccccc2O)cc1 | -0.1 | 9.1 | -0.6 | 29.9
COc1ccccc1C(=O)Nc1ccc2nc(SC(C)c3ccccc3)sc2c1 (stereo not drawn) | -0.1 | -3.7 | 2.6 | 53.9*
Cc1ncc(-c2ccc(F)cc2)c(C2CCCN(Cc3cccnc3)C2)n1 (stereo not drawn) | 0.1 | 3.0 | -1.2 | -5.1
Cc1cc(NC(=O)CSc2nc3ccccc3c3nc(CCc4c[nH]c5ccccc45)nn23)n[nH]1 | -0.1 | -9.6 | 0.8 | 61.5*
O=C(/C=C/c1ccco1)Nc1nc2ccc(Br)cc2s1 | 0.0 | 6.1 | 1.4 | 1.9
